Inconclusive results are not listed. Calls of active or inactive are those of the source. How the source made its calls: active means hit-call score of the fitted dose curve at least 0.9, where 1 is the maximum; inconclusive means response in the unintended direction; inactive means score below 0.9.
Each compound was assayed against human Vitamin D Receptor (VDR), VDR (gene 7421) (UniProt P11473) (assay: ATG_VDR_TRANS: Attagene TRANS-FACTORIAL HepG2 Assay for human Vitamin D Receptor (VDR) (AID 2283022)).
human Vitamin D Receptor (VDR), VDR (gene 7421), sequence (P11473 whole entry, looked up): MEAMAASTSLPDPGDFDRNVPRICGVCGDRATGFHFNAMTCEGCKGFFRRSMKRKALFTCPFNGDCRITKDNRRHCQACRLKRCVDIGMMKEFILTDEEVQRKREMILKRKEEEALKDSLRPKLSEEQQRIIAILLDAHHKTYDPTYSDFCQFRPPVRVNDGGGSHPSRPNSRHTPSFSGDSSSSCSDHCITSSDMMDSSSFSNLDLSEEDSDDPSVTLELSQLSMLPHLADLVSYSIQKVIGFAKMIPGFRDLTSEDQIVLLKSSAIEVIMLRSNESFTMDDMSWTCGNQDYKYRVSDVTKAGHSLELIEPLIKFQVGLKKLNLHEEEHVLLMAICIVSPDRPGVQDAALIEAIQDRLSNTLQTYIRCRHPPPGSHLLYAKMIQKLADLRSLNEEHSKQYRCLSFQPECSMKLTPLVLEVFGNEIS
Protocol: ATG_TRANS is a cell-based, multiplexed-readout assay that uses HepG2, a human liver cell line, with measurements taken at 24 hours after chemical dosing in a 24-well plate.ATG_VDR_TRANS is one of 30 assay component(s) measured or calculated from the ATG_TRANS assay. It is designed to make measurements of mRNA induction, a form of inducible reporter, as detected with fluorescence intensity signals by Reverse transcription polymerase chain reaction (RT-PCR) and Capillary electrophoresis technology.Data from the assay component ATG_VDR_TRANS was analyzed into 1 assay endpoint. This assay endpoint, ATG_VDR_TRANS, was analyzed in the positive analysis fitting direction relative to DMSO as the negative control and baseline of activity. Using a type of inducible reporter, measures of mRNA for gain-of-signal activity can be used to understand the reporter gene at the transcription factor-level as they relate to the gene VDR. Furthermore, this assay endpoint can be referred to as a primary readout, because this assay has produced multiple assay endpoints where this one serves a reporter gene function. To generalize the intended target to other relatable targets, this assay endpoint is annotated to the nuclear receptor intended target family, where the subfamily is non-steroidal.
Human liver HepG2 cells are transiently transfected with multiple reporter transcription units (MRTUs) in 6-well plates using FuGene 6 reagent (Roche; 3 ml FuGene/1 mg DNA). The MRTU constructs are regulated by a cis-regulating element (promoter). […] A major difference between the CIS and TRANS system is that in CIS activities of endogenous TFs are measured, whereas the TRANS assay evaluates changes in activities of exogenous, chimeric NR-Gal4 proteins. […] At the end of 24 hour incubation, total RNA was isolated using TriZol reagent (Invitrogen). The isolated RNA is then reverse-transcribed using oligo(dT) primer and Mo-MLV reverse transcriptase (Invitrogen) with DNAse I (Ambion) treatment for 30 min. The one-tenth of the produced cDNA was amplified by PCR using Taq DNA polymerase (Invitrogen) and two reporter sequence-specific primers. The PCR products were fluorescently labeled by primer extension with 6-arboxyfluorescein (6-FAM) 5'-labeled reporter sequence-specific primer (2 min at 95 C, 20 s at 68 C and 10 min at 72 C) and these products were digested with 5U of HpaI (New England Biolabs) for 2h at 37 C. The fragments were purified using Qiaquick PCR columns (Qiagen), analyzed on an ABI 3130xL genetic analyzer (Applied Biosystems) with peak positions identified by using a set of X-rhodamine (ROX)-labeled MapMarker1000 molecular weight standards (BioVentures). The raw capillary electrophoresis data was processed using Attagraph software (Attagene).

Row | Structure (SMILES) | outcome
1 | CCCOC(=O)NCCCN(C)C | inactive
2 | CCOC(=O)[C@H](C)Oc1ccc(Oc2nc3ccc(Cl)cc3o2)cc1 | inactive
3 | CC(C)CCCCCCc1ccc(O)cc1 | inactive
4 | C=CCOC(Cn1ccnc1)c1ccc(Cl)cc1Cl (stereo not drawn) | inactive
5 | COC(=O)c1ccc(CNS(C)(=O)=O)cc1S(=O)(=O)NC(=O)Nc1nc(OC)cc(OC)n1 | inactive
6 | CCCN(CCC)C(=O)SCC | inactive
7 | CCCCCOC(=O)COc1cc(N2C(=O)C3=C(CCCC3)C2=O)c(F)cc1Cl | inactive
8 | CCOC(=O)c1ccc(O)cc1 | inactive
9 | COC(=O)c1ccccc1S(=O)(=O)NC(=O)Nc1nc(OC(F)F)cc(OC(F)F)n1 | inactive
10 | C[C@]12CC[C@@H]3c4ccc(O)cc4C[C@@H](CCCCCCCCCS(=O)CCCC(F)(F)C(F)(F)F)[C@H]3[C@@H]1CC[C@@H]2O (stereo partly drawn) | inactive
11 | O=C(c1ccccc1)C1CCCCC1 | inactive
12 | O=C(O)C1(C(=O)Nc2ccc(Cl)cc2Cl)CC1 | inactive
13 | C#C[C@]1(O)CC[C@H]2[C@@H]3CCC4=CC(=O)CC[C@@H]4[C@H]3CC[C@@]21CC | inactive
14 | CC1(C)C(C=C(Cl)Cl)C1C(=O)OCc1cccc(Oc2ccccc2)c1 (stereo not drawn) | inactive
15 | N[C@@H](Cc1cc(I)c(Oc2ccc(O)c(I)c2)c(I)c1)C(=O)O | inactive
16 | c1ccc2[nH]c(-c3cscn3)nc2c1 | inactive
17 | Cc1nn(C)c(Oc2ccccc2)c1C=NOCc1ccc(C(=O)OC(C)(C)C)cc1 | inactive
18 | COC(=O)c1c(Cl)nn(C)c1S(=O)(=O)NC(=O)Nc1nc(OC)cc(OC)n1 | inactive
19 | Oc1ccc(C(c2ccc(O)cc2)C(Cl)(Cl)Cl)cc1 | inactive

Row | Structure (SMILES) | outcome
20 | OB(O)O | inactive
21 | CCOC(=O)COc1cc(-n2ncc(C(F)(F)F)c(C)c2=O)c(F)cc1Cl | inactive
22 | c1ccc(Nc2ccccc2)cc1 | inactive
23 | C#CCOC(=O)[C@@H](C)Oc1ccc(Oc2ncc(Cl)cc2F)cc1 | inactive
24 | CC(=O)S[C@@H]1CC2=CC(=O)CC[C@]2(C)[C@H]2CC[C@@]3(C)[C@@H](CC[C@@]34CCC(=O)O4)[C@H]12 | inactive
25 | CCOC(=O)C(C)Oc1ccc(Oc2nc3ccc(Cl)cc3o2)cc1 (stereo not drawn) | inactive
26 | O=C(c1ccc(O)cc1O)c1ccc(O)cc1O | inactive
27 | CC(=O)[C@H]1CC[C@H]2[C@@H]3CCC4=CC(=O)CC[C@]4(C)[C@H]3CC[C@]12C | inactive
28 | CCOC(=O)NCCOc1ccc(Oc2ccccc2)cc1 | inactive
29 | CCCCOC(=O)C(C)Oc1ccc(Oc2ccc(C(F)(F)F)cn2)cc1 (stereo not drawn) | inactive
30 | O=C(O)c1ccccc1 | inactive
31 | COCCO | inactive
32 | CSC(=O)c1cccc2nnsc12 | inactive
33 | COc1nc(C)nc(NC(=O)NS(=O)(=O)c2ccccc2OCCCl)n1 | inactive
34 | CCCCCCC(C)OC(=O)COc1nc(F)c(Cl)c(N)c1Cl (stereo not drawn) | inactive
35 | CCN(CC)C(=O)c1cccc(C)c1 | inactive
36 | S=C(S)NCCNC(=S)S.[Mn+2].[S-]C([S-])=NCCN=C([S-])[S-].[Zn+2] | inactive
37 | COc1c(Cl)ccc(Cl)c1C(=O)O | inactive
38 | N#CSCSc1nc2ccccc2s1 | inactive

From PubChem BioAssay (EPA / NIEHS)
